# Laboratory results as given in ChEMBL document CHEMBL1157539, “Thousands of chemical starting points for antimalarial lead identification” (Nature, 2010).
# How the values were obtained:
# Format in all cases: functional
# Plasmodium falciparum [1] = assay: GSK_TCMDC: Inhibition of Plasmodium falciparum 3D7 in whole red blood cells, using parasite LDH activity as an index of growth. Test compounds present at 2uM
# Plasmodium falciparum [2] = assay: GSK_TCMDC: Inhibition of Plasmodium falciparum Dd2 in whole red blood cells, using parasite LDH activity as an index of growth. Test compounds present at 2uM
# HepG2 = assay: GSK_TCMDC: Percent inhibition of human HepG2 cell line. Test compounds present at 10uM.
Compound,Inhibition (Plasmodium falciparum [1]) [%],Inhibition (Plasmodium falciparum [2]) [%],Inhibition (HepG2) [%]
CCCc1cc(OC)c(C[C@H]2c3cc(O)c(Cl)cc3CCN2C)cc1OC.Cl,97,98,0
COc1cccc(CCc2nc3c(N4CCC(Cc5ccccc5)CC4)cccc3n2CC2CNCCO2)c1.O=C(O)C(F)(F)F (stereo not given),94,96,4
CS(=O)(=O)O.FC(F)(F)COc1ccc(CCNCCCCNCCc2ccc(OCC(F)(F)F)c3ccccc23)c2ccccc12,99,70,100
Cc1ccc(C(O)CNc2ccnc(Nc3cccc(-c4csc(C)n4)c3)n2)cc1 (stereo not given),92,31,17
CCOC(=O)CNC(=O)N(CCN(Cc1ccccc1)C(=O)NCC(=O)OCC)Cc1ccccc1,98,0,9
CCN(CC)CCCn1c(N)c(-c2nc3ccccc3[nH]2)c2nc(C#N)c(C#N)nc21,100,99,8
CC[C@H](NC(=O)c1c(CCCN2CCN(c3ccccc3)CC2)c(-c2ccccc2)nc2cc(O)ccc12)c1ccccc1,96,97,12
CC(C)CCCC(C)(C)NC[C@@H](O)[C@H](Cc1ccccc1)NC(=O)c1cccc(CCC2CC2)c1,98,52,100
CCCCCC(C)C(C)c1cc(O)c2c(c1)OC(C)(C)CC2=Cc1ccncc1 (stereo not given),100,78,0
O=C(Nc1ccc(C(=O)N2CCN(CCN3CCN(c4cccc(C(F)(F)F)c4)CC3)CC2)cc1)c1ccc(OC(F)(F)F)cc1,95,25,38
O=C(Nc1cccc(-c2ccc(-c3nc4cc(C(F)(F)F)ccc4[nH]3)cc2)c1)c1c[nH]cn1,91,21,16
CCC(CC)CN1C(=O)C(C)(c2ccccc2)N=C1N.O=C(O)C(F)(F)F (stereo not given),84,11,1
O=C(O)C(F)(F)F.Oc1ccc(CCNc2nc(NCCCOc3ccccc3-c3cccnc3)nc(N3CCNCC3)n2)cc1,92,1,10
N=C(N)NN=CC(=O)Nc1ccc(Cl)c(Cl)c1,97,0,0
Br.CC1(C)NC(N)=NC(=N)N1OCCCOc1ccc(N)cc1,96,95,66
